Sampled rows, rich in hits. Any-hit rate of the full collection: about 7%.
HP1b chromo inh = inhibitors of HP1-beta chromodomain binding to methylated histone tails; P83916; AlphaScreen HP1-beta / biotin-H3K9me3 peptide binding; Potency, µM (series often up to 114 µM), hits mostly inhibitors; 390,000 compounds, 0.56% hits; AID 540317; also: nearly all actives have a fitted effect of over 70% in size
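Compound inhibition of the preformed complex between 50 nM HP1-beta and 50 nM biotinylated H3K9me3 peptide was read by AlphaScreen. Buffer was PBS pH 7.4 with 0.01% Tween-20. Incubations ran 30 min at room temperature, with 10 ug/mL donor/acceptor beads.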
PLK1 PBD block = PLK1 (human) polo-box domain binding inhibition | P53350 | Plk1 PBD binding of FITC phosphopeptide, fluorescence polarization | Potency, µM, actives largely listed as inhibitors | 360,000 compounds, 2.8% hits | AID 720504; also: series mostly up to about 57 µM; nearly all actives have a fitted effect of over 65% in size
BAZ2B inh = inhibitors of human BAZ2B bromodomain. AlphaScreen BAZ2B-H3K14Ac peptide displacement. Potency, µM (highest dose often 114 µM), usual class: inhibitors. 360,000 compounds, 4.4% hits. AID 504333; also: nearly all actives have a fitted effect of over 60% in size
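AlphaScreen displacement: compounds (up to 110uM) incubated 30 min at room temperature with a preformed 50 nM BAZ2B/50 nM biotinylated H3K14Ac peptide complex in PBS pH 7.4 with Tween-20. Donor and acceptor beads at 10 ug/mL final added, 20 min light-protected before reading.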
PI5P4K alpha inh = inhibitors of human PI5P4K alpha; P48426; PI5P4Kalpha enzyme, ADP-Glo luminescence, 60 min; active compounds read low; max response, %; 330,000 compounds, 1.2% hits; active = max response of -50% or lower; inconclusive = between -30% and -50%; inactive = -30% or higher; also: value at the top dose of about 77 µM
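Luminescence from ADP-Glo served as readout of PI5P4Kalpha activity in a qHTS format. Reaction: enzyme, substrate, compound, ATP at 5 microM final, 60 min at RT.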
JMJD2A Tudor = blocks the human JMJD2A Tudor domain. O75164. AlphaScreen JMJD2A-Tudor / H3K4me3 peptide binding. Potency, µM (highest dose often 114 µM), most hits filed as inhibitors. 390,000 compounds, 4.4% hits; also: nearly all actives have a fitted effect of over 50% in size
KAT2A inh = GCN5L2 (KAT2A) acetyltransferase inhibition | GCN5L2 HAT assay, ThioGlo1 CoA-SH fluorescence | Q92830 | 390,000 compounds, 0.21% hits | Potency, µM (titrated, usually from 58.9 µM), hits mostly inhibitors | AID 504327
Target sequence (Q92830 whole entry, looked up): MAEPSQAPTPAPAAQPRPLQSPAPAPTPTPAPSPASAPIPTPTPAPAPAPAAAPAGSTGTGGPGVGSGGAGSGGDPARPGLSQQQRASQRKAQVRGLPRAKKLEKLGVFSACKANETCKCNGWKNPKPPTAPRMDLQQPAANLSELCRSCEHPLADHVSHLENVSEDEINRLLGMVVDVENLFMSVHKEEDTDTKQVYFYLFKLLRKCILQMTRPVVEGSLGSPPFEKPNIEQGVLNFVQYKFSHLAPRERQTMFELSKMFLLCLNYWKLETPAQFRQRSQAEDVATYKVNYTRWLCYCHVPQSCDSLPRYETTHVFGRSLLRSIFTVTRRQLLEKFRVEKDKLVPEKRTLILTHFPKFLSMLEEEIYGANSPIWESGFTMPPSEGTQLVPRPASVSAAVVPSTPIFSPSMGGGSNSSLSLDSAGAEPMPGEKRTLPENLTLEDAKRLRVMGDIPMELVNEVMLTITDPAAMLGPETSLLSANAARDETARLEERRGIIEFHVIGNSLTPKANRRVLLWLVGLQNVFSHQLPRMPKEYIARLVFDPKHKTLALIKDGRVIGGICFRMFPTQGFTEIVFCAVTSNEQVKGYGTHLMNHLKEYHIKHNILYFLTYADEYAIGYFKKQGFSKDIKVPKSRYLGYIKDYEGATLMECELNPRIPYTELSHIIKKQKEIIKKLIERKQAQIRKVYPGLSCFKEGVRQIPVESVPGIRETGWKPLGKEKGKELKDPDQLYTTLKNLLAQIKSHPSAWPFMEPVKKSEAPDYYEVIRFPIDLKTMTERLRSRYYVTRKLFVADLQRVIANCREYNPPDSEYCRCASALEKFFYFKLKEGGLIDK
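Titration-based screen in which CoA formation is detected via maleimide probe ThioGlo1 (50uM) turning fluorescent on thiol reaction; substrates H3(1-25) 75uM and acetyl-CoA 70uM, GCN5L2 20nM, 20 min incubation at room temperature.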
ADP-Glo counter = interferes with ADP-Glo detection without enzyme present | ADP-Glo detection counter-screen, luciferase luminescence, no enzyme | Potency, µM (titrated, usually from 76.9 µM), hits mostly inhibitors | 1,100 tested, under 10 active | shares compounds with PI5P4K alpha inh | AID 743285
Hits are given with their value; [ ] = remark or other dose. Unless noted, calls follow the shape of the dose curve; as a rule, active = well fitted curve in the direction sought with a large enough effect; inconclusive = small, poorly fitted or top-dose-only effect, or another doubt; inactive = no such curve, though single readings can be large; an effect the other way counts as inactive or inconclusive.

CS(=O)(=O)Nc1ccc(C2=NN(C(=O)c3ccco3)C(c3ccccc3)C2)cc1 (centres undefined) was read as HP1b chromo inh inactive, PLK1 PBD block inactive, BAZ2B inh inactive, PI5P4K alpha inh -51, JMJD2A Tudor inactive, KAT2A inh inactive and ADP-Glo counter inactive.
For Cc1nc(C)c(-c2ccc(SCC(=O)Nc3cccc(Cl)c3)nn2)s1 the results were HP1b chromo inh inactive, PLK1 PBD block inactive, BAZ2B inh inactive, PI5P4K alpha inh inactive, JMJD2A Tudor inactive and KAT2A inh inactive.
For Cc1cc(C(=O)CCC(=O)Nc2ccc(C(N)=O)cc2)c(C)s1 the results were PLK1 PBD block inactive and PI5P4K alpha inh inactive.
For COc1ccc2c(CC(=O)N3CCN(S(=O)(=O)c4cccs4)CC3)coc2c1 the results were HP1b chromo inh inactive, PLK1 PBD block inactive, BAZ2B inh inactive, PI5P4K alpha inh inactive, JMJD2A Tudor inactive and KAT2A inh inactive.
`COc1ccccc1CC(=O)Nc1ccc(Cl)cc1C(=O)O` gave HP1b chromo inh inactive, PLK1 PBD block inactive, BAZ2B inh inactive, PI5P4K alpha inh inactive, JMJD2A Tudor inactive[11.4 µM] and KAT2A inh inactive.
O=C(CSc1nnnn1-c1ccccc1)Nc1ccc(N2CCOCC2)cc1 was read as HP1b chromo inh inactive, PLK1 PBD block inactive, BAZ2B inh inactive, PI5P4K alpha inh inactive, JMJD2A Tudor inactive and KAT2A inh inactive.
`C=CCN(Cc1ccc(Br)s1)C(=O)c1ccc(OCc2c(C)noc2C)cc1` gave PLK1 PBD block inactive and PI5P4K alpha inh inactive.
Screening CN(CC(=O)Nc1cccc(F)c1)C(=O)c1cccc(-n2cccc2)c1 returned HP1b chromo inh inconclusive, PLK1 PBD block inconclusive, BAZ2B inh 28µM, PI5P4K alpha inh -82, JMJD2A Tudor 28µM, KAT2A inh inconclusive and ADP-Glo counter inactive.
Cc1ccc(-c2ccc(CCC(=O)O)n2-c2ccc(C(=O)O)cc2)cc1 was read as HP1b chromo inh inactive, PLK1 PBD block inactive, BAZ2B inh inconclusive, PI5P4K alpha inh inactive, JMJD2A Tudor inactive and KAT2A inh inactive.
For CCc1nnc(NC(=O)c2cc(-c3ccco3)nc3ccccc23)s1 the results were HP1b chromo inh inactive, PLK1 PBD block inconclusive, BAZ2B inh 40µM, PI5P4K alpha inh -78, JMJD2A Tudor inconclusive, KAT2A inh inactive and ADP-Glo counter inactive.
O=S(=O)(c1ccc(Br)cc1)N1CCCc2ccccc21 was read as HP1b chromo inh inactive, PLK1 PBD block inactive, BAZ2B inh inactive, PI5P4K alpha inh inactive, JMJD2A Tudor inactive, KAT2A inh inactive and ADP-Glo counter inactive.
Screening O=C(CSc1nncn1-c1ccccc1)Nc1ccc(N2CCOCC2)cc1 returned HP1b chromo inh inactive, PLK1 PBD block 2.7µM, BAZ2B inh inactive, PI5P4K alpha inh -56, JMJD2A Tudor 10µM, KAT2A inh inactive and ADP-Glo counter inactive.
`CCn1c(=O)[nH]c(=O)c2c(N)c(C(=O)c3cc(F)ccc3F)sc21` gave HP1b chromo inh inactive, PLK1 PBD block inactive, BAZ2B inh inactive, PI5P4K alpha inh -64, JMJD2A Tudor inactive, KAT2A inh inactive and ADP-Glo counter inactive.
COCCNC(=O)Cn1cc(C(=S)N2CCCCC2)c2ccccc21 was read as HP1b chromo inh inactive, PLK1 PBD block inactive, BAZ2B inh inconclusive, PI5P4K alpha inh inactive, JMJD2A Tudor inactive and KAT2A inh inactive.
`O=C(CSc1ncnc2sc3c(c12)CCC3)N1CCOCC1` gave HP1b chromo inh inactive, PLK1 PBD block inactive, BAZ2B inh inconclusive, PI5P4K alpha inh -54, JMJD2A Tudor inconclusive, KAT2A inh inactive and ADP-Glo counter inactive.
O=C(Nn1c(-c2ccncc2)nc2ccccc2c1=O)c1ccc(Br)cc1 was read as HP1b chromo inh inactive, PLK1 PBD block inactive, BAZ2B inh inactive, PI5P4K alpha inh inactive, JMJD2A Tudor inactive and KAT2A inh inactive.
`O=C(NC1CCC(O)CC1)c1cc(-c2ccco2)nc2ccccc12` (centres undefined) gave HP1b chromo inh inactive, PLK1 PBD block inconclusive, BAZ2B inh 22µM, PI5P4K alpha inh -67, JMJD2A Tudor inconclusive, KAT2A inh inactive and ADP-Glo counter inactive.
For Cc1c(NC(=O)CSc2ccc(Cl)cc2)c(=O)n(-c2ccccc2)n1C the results were HP1b chromo inh inactive, PLK1 PBD block inactive, BAZ2B inh inactive, PI5P4K alpha inh inactive, JMJD2A Tudor inactive and KAT2A inh inactive.
`C/C(=N/Nc1ccc([N+](=O)[O-])cc1)c1ccc(C)cc1C` gave HP1b chromo inh inactive, PLK1 PBD block inactive, BAZ2B inh inactive, PI5P4K alpha inh inactive, JMJD2A Tudor inactive and KAT2A inh inactive.
`O=C(COc1ccccc1)Nc1cccc(-c2ccc(N3CCOCC3)nn2)c1` gave HP1b chromo inh inactive, PLK1 PBD block inactive, BAZ2B inh inactive, PI5P4K alpha inh inactive, JMJD2A Tudor inactive, KAT2A inh inactive and ADP-Glo counter inactive.
COCc1cc(=O)n2[nH]c(-c3ccsc3-n3c(C)ccc3C)cc2n1 was read as HP1b chromo inh inactive, PLK1 PBD block inconclusive, BAZ2B inh inconclusive, PI5P4K alpha inh -54, JMJD2A Tudor inactive[11.4 µM], KAT2A inh inactive and ADP-Glo counter inactive.
Screening O=C(Oc1ccc2c(c1)OCO2)c1cc2c(s1)CCC2 returned HP1b chromo inh inconclusive, PLK1 PBD block inactive, BAZ2B inh inactive, PI5P4K alpha inh -53, JMJD2A Tudor 32µM, KAT2A inh inconclusive and ADP-Glo counter inactive.
COCCOC(=O)c1[nH]c2c(c1C)C(=O)CC(c1ccco1)C2 (centres undefined) was read as HP1b chromo inh 50µM, PLK1 PBD block inconclusive, BAZ2B inh 50µM, PI5P4K alpha inh -55, JMJD2A Tudor 45µM, KAT2A inh inactive and ADP-Glo counter inactive.
`Cc1ccc(-c2csc(Nc3ccc(S(N)(=O)=O)cc3)n2)o1` gave HP1b chromo inh inconclusive, PLK1 PBD block inconclusive, BAZ2B inh 45µM, PI5P4K alpha inh -65, JMJD2A Tudor 56µM, KAT2A inh inactive and ADP-Glo counter inactive.
Cc1cccc(C(=O)OCC(=O)NCc2ccco2)c1 was read as HP1b chromo inh inactive, PLK1 PBD block inactive, BAZ2B inh inconclusive, PI5P4K alpha inh inactive, JMJD2A Tudor inconclusive and KAT2A inh inactive.
For COc1ccc(C2=NN(CCC(=O)NC3CCCCC3C)C(=O)CC2)cc1 (centres undefined) the results were PLK1 PBD block inactive and PI5P4K alpha inh inactive.
Cc1c(C(=O)O)cccc1-c1ccc(/C=C2\SC(=O)NC2=O)o1 was read as HP1b chromo inh inactive, PLK1 PBD block inactive, BAZ2B inh inactive, PI5P4K alpha inh -57, JMJD2A Tudor inactive, KAT2A inh inactive and ADP-Glo counter inactive.

Assay outcomes as filed in PubChem BioAssay.
